About 83,000 compounds went through this panel and 20% of them were active in at least one assay; those are over-represented in the sample as a whole.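 Compound tested at a single concentration for 48 hours in 96-well plates; a percent growth value below 10 was scored as active.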 The source made the active and inactive calls.
System: HL-60(TB) leukemia
Assay: NCI-60 one-dose screen, 48 h (100 = growth as untreated, 0 = no growth, -100 = all killed)
Details: 10 µM unless noted

Compound	growth
Cc1cccc(NCc2cn(-c3ccc(C(=O)O)cc3)nc2-c2ccc(C(=O)O)cc2)n1	101% (inactive)
CC1=CCC(OC(=O)C(C)(C)CC(O)(C(C)O)C(O)C2(C)C=CC(Cc3ccc(C(C)C)cc3)(C(C)C)CC2)(C(C)C)CC1 (stereo not given)	95.9% (inactive)
Oc1[nH]c2ccc(Cl)cc2c1/C=c1/ccc2c(c1)N=C(c1ccc(F)cc1)N=2	51.5% (inactive)
O=C(CCCCC(=O)Nc1ccc2c(c1)/C(=C/c1ccc[nH]1)C(=O)N2)NO	107% (inactive)
CC(=O)OC[C@H](O)[C@@]1(O)CC[C@H]2[C@@H]3CCC4=CC(=O)CC[C@]4(C)[C@H]3[C@@H](O)C[C@@]21C	101% (inactive)
COc1cccc(-c2nc3sccn3c2-c2ccnc(NCCCNS(=O)(=O)c3cccc(Cl)c3)c2)c1	-9.87% (active)
CC(=O)[C@H]1CC[C@H]2[C@@H]3CC[C@H]4CC=CC[C@]4(C)[C@H]3CC[C@]12C	69% (inactive)
C[C@H]1[C@H](C)CC[C@]2(C(=O)O)CC[C@]3(C)C(=CC[C@@H]4[C@@]5(C)C/C(=C/c6ccco6)C(=O)C(C)(C)[C@@H]5CC[C@]43C)[C@H]12	-3.02% [100 µM] (active)
NS(=O)(=O)c1ccc(Cn2c(SCC(=O)N/N=C/c3ccccc3O)nc3ccccc3c2=O)cc1	40.9% (inactive)
O=C(O)Cc1ccc2c(c1)Cc1cccnc1O2	103% (inactive)
COc1ccc2oc(-c3ccc(Cl)cc3)c(N3CCN(C)CC3)c2c1	28.2% (inactive)
COc1ccc(-c2cc(-c3cccc(NS(C)(=O)=O)c3)nc(N)c2C#N)cc1	0.807% (active)
C(=C1c2ccccc2-c2ccccc21)c1ccncc1	9.03% (active)
CNCCCNc1nc2ccccc2c2c(=O)c3cc(F)ccc3sc12	-5.1% (active)
Cc1ccc(-n2c3c(c(-c4ccccc4)c2-c2ccccc2)C2=NCCN2C=N3)cc1	98.5% (inactive)
OC(c1cccc(C(F)(F)F)c1)c1cnccc1NC1CCCCC1 (stereo not given)	45.3% (inactive)
COC(=O)c1nc(=S)[nH]c(C(=O)OC)c1C(=O)c1ccccc1	116% (inactive)
COc1ccc(-c2cc(/C=C3\C(=O)Nc4ccc(Cl)cc43)[nH]n2)cc1OC	60.2% (inactive)
COc1ccc(C2CC(c3ccc(Cl)cc3)=NN2/C=C2\SC(=S)N(NC(=O)Cc3ccccc3Nc3c(Cl)cccc3Cl)C2=O)cc1 (stereo not given)	64.7% (inactive)
O=C1OCC2=C1C(c1cccc(F)c1)c1cc3c(cc1N2CCO)OCO3 (stereo not given)	-28.9% (active)
COc1ccc(Nc2ccnc(NCCCNc3ccnc4cc(Cl)ccc34)n2)cc1	-68.6% (active)
CCN(CC)CC(=O)N(CC)c1ccc(C)c(Cl)c1	71.7% (inactive)
CCC12CCC[N+]3([O-])CCC4(C(=Nc5ccccc54)C(O)(C(=O)OC)C1)C23 (stereo not given)	124% (inactive)

Compound	growth
COC(=O)c1ccc(C)cc1	106% (inactive)
COc1cccc(Nc2nccc(Nc3ccc4[nH]ncc4c3)n2)c1	-62.3% (active)
COc1cc(OC)c(/C=C/C(=O)c2c(OC)cccc2OC)c(OC)c1	7.89% (active)
COc1cc2cc(NCc3cccc(Cl)c3)nc(C)c2cc1OC	14.5% (inactive)
CCn1c2c(c3ccccc31)SC1c3cccn3CCN1C2=S (stereo not given)	87.5% (inactive)
COc1ccc(-c2nn(-c3cccc(NC(=O)Nc4cccc(C(F)(F)F)c4)c3)cc2-c2ccncc2)cc1Cl	3.19% (active)
CCCN1[C@@H]2CC[C@H]1/C(=C\c1ccc(OC)c(OC)c1)C(=O)/C2=C/c1ccc(OC)c(OC)c1	20.5% (inactive)
N#CC1=C(N)Oc2c(sc3c(Br)cccc23)C1c1ccccn1 (stereo not given)	7.5% (active)
CC(=O)C1=C(O)C=C2Oc3c(C(=O)/C=C/c4cc(Cl)cc(Cl)c4)c(O)c(C)c(O)c3[C@]2(C)C1=O	-34.8% (active)
CCCCCCCCCCCCCCCCCCOc1ccccc1CC(=O)OCC[N+]1(C)CCOCC1	56.1% (inactive)
CCCCCCCCCCCCCCCC[N+]1(C)CCOCC1	-59.5% (active)
COc1cc2c(/C=C3\C(=O)Nc4ccc(Br)cc43)c(Cl)n(C)c2cc1C	-13.1% (active)
C=C1/C(=C\C=C2/CCC[C@]3(C)[C@@H]([C@H](C)CCCC(C)(C)O)CC[C@@H]23)C[C@@H](OC(=O)CBr)C[C@@H]1O	-59.4% (active)
CC1(C)C(N)=Nc2cc(OCCCN3Cc4ccccc4C3)c(OCC3CC3)cc21	36.2% (inactive)
CN1CCN(c2ccc(-c3ccc4ncc(C#N)c(Nc5ccc(F)c(Cl)c5)c4c3)cc2)CC1	22.3% (inactive)
COc1ccc(-c2nc3c(ncc4ccc(=O)[nH]c43)s2)cc1	80.1% (inactive)
O=C(N/N=C/[C@@H](O)[C@H](O)[C@H](O)CO)c1ccc(NC(=O)c2cccnc2)cc1	99.4% (inactive)
CCc1c(Nc2ccc(C)cc2)nc(N)[nH]c1=O	89.6% (inactive)
O=C(Nc1cccc2[nH]c(C(F)(F)F)nc12)c1ccc(-n2cnnn2)cc1	1.31% (active)
CCOc1ccc2c(c1)c(C)cc(C)[n+]2CC	61.5% (inactive)
COc1ccccc1/C=C1\COc2ccc(O)cc2C1=O	1.08% (active)
CCC(C)(C)C(=O)O[C@H]1C[C@@H](C)C=C2C=C[C@H](C)[C@H](CC[C@@H]3CC=CC(=O)O3)[C@H]21	5.76% (active)
